Activity calls are given as the source filed them.

This passage reports composite z-score and z-score results from PubChem BioAssay.

The target of the first experiment is Torsin-1A-interacting protein 2 (Homo sapiens) (UniProt Q8NFQ8). Nature of the experiment: LULL1 binders on small-molecule microarray, primary screen, cell lysate, human LULL1 lysate, 635/667 nm fluorescence (AID 1092).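 Note: probe is lysate of COS7 cells overexpressing human LULL1; score merges per-feature 667 nm fluorescence with signal-to-noise.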 The settings on record: hLULL1 lysate binding, 635 nm fluorescence, higher = more signal.
Sequence of Torsin-1A-interacting protein 2 (Homo sapiens) (Q8NFQ8 whole entry, looked up): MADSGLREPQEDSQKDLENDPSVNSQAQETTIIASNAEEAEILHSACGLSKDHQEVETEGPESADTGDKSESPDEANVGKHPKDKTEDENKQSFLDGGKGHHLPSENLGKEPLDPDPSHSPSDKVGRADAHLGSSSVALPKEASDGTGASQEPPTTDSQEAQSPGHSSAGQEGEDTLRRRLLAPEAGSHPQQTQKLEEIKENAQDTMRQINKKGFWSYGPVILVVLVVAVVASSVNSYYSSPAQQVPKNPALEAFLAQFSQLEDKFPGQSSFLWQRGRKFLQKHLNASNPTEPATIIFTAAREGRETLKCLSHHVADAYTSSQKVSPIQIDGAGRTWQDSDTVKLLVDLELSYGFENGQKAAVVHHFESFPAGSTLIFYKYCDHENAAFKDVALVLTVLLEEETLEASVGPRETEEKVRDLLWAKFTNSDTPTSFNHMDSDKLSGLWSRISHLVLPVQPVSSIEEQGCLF
Turning to `O=C1[C@H]2[C@H]3[C@H](O)[C@H](O)CC(=NOCc4ccccc4)[C@@H]3CC[C@H]2C(=O)N1Cc1ccc2c(c1)OCO2`, the composite z-score came to 0.664.

`COC(=O)CC=C[C@@H](C)[C@@H](C=NO[C@@H]1O[C@H](COC(C)=O)[C@@H](OC(C)=O)[C@H](OC(C)=O)[C@H]1OC(C)=O)OC` returned a composite z-score of 0.062.

`COc1cccc([C@H]2Oc3ccc(OC)cc3C(=NOC[C@@H](O)[C@H]3O[C@@H]4OC(C)(C)O[C@@H]4[C@H]3O)[C@@H]2O)c1` showed a composite z-score of 0.347.

As for `O=C1C[C@@H](O)[C@@H](O)[C@@H]2[C@@H]3C(=O)N(Cc4ccccc4)C(=O)[C@@H]3CC[C@@H]12`, the composite z-score amounted to 0.824.

With `CO[C@H]1COC(=O)CC=C[C@@H](C)[C@H](OC)COC(=O)CCC[C@@H]1C`, the composite z-score was -0.552.

On to `CCN1C(=O)[C@H]2[C@H]3[C@H](O)[C@H](O)CC(=NNC(=O)OCc4ccc(OC)cc4)[C@@H]3CC[C@H]2C1=O`, for which the composite z-score amounted to 0.0228.

System in another experiment: not listed separately
Nature of the experiment: E. coli growth modulation, two-sided OD650, primary screen, E. coli filamentation project, strain DRC41, 24 h (AID 1093).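 Note: MC1000 strain lacking acrAB efflux and sulA so SOS filamentation is blocked; test concentration not given here.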 The note with it: OD650, 24 h, higher = more signal, called active from +8 up or from −8 down.
As to `O=C1CCCC(C2=CCCCC2=O)C1` (configuration not stated), the z-score was 0.455 (inactive).

On to `Cn1c(=O)n2n(c1=O)[C@H]1[C@H](O)[C@@H]3O[C@@H]3C(=NOCc3ccccc3)[C@H]1CC2`, for which the z-score is 0.703 (inactive).

For `CO[C@H](C1CCCCC1)[C@H](C)C=CCC(=O)OCCCc1ccccc1`, the z-score is -0.0775 (inactive).

In the case of `COC(=O)[C@H](C)NC(=O)CCC1CC(OC(=O)NCc2ccc3c(c2)OCO3)CC2(CCCC(COC(=O)NCC(c3ccccc3)c3ccccc3)O2)O1` (some centres not stated), the z-score was -0.502 (inactive).

On to `O=c1n(-c2ccccc2)c(=O)n2n1CC[C@@H]1C(=NOCc3ccccc3)[C@H]3O[C@H]3[C@@H](O)[C@@H]12`, for which the z-score is -0.619 (inactive).

Take `COC(=O)[C@H]1[C@@H](O)[C@@]2(O)c3ccccc3O[C@@]2(c2ccccc2)[C@@H]1c1ccccc1`: the z-score is 0.685 (inactive).

For `COC(=O)CC=C[C@@H](C)[C@@H](C=NOC(C)CN1CCCc2nc(C)c(C)cc21)OC` (some centres not stated), the z-score was -0.64 (inactive).

For the molecule `COC(=O)[C@H](C)NC(=O)CCC1CC(OC(=O)NCCc2ccc(F)cc2)CC2(CCCC(COC(=O)NCc3cccc(C(F)(F)F)c3)O2)O1` (some centres not stated), the z-score was 0.723 (inactive).

In the case of `Cc1ccc(S(=O)(=O)N[C@H]2COC(=O)CC=C[C@H](C)[C@@H](NS(=O)(=O)c3ccc(C)cc3)COC(=O)CC=C[C@@H]2C)cc1`, the z-score is 0.0401 (inactive).

In the case of `CON=C1[C@H]2CCn3c(=O)n(-c4ccccc4)c(=O)n3[C@H]2[C@H](O)[C@@H]2O[C@H]12`, the z-score is -0.114 (inactive).

As to `C#CCCCON=C1C[C@@H](O)[C@@H](O)[C@@H]2[C@@H]3C(=O)N(C(C)(C)C)C(=O)[C@@H]3CC[C@@H]12`, the z-score was -0.131 (inactive).

On to `CO[C@H]1COC(=O)CC=C[C@@H](C)[C@H](NS(=O)(=O)c2ccc(C)cc2)COC(=O)CCC[C@@H]1C`, for which the z-score was -0.0537 (inactive).

On to `COc1ccc(COC(=O)NN=C2C[C@@H](O)[C@@H](O)[C@@H]3[C@@H]4C(=O)N(c5ccc(F)cc5F)C(=O)[C@@H]4CC[C@H]23)cc1`, for which the z-score is 0.0412 (inactive).

In the case of `COc1ccc(O[C@H]2C=C[C@@H](c3ccccc3)O[C@@H]2COC(=O)CCC(C)=NOC[C@@H](O)[C@H]2O[C@@H]3OC(C)(C)O[C@@H]3[C@H]2O)cc1`, the z-score is 0.875 (inactive).

For the molecule `CO[C@H]1COC(=O)CC=C[C@H](C)[C@@H](OC)COC(=O)[C@H](C)COC(=O)CC=C[C@@H]1C`, the z-score is 0.683 (inactive).

`CCOC(=O)C1=NO[C@]2(C=C(Br)C3(OCCCO3)[C@H]3O[C@H]32)C1`: the z-score is 0.874 (inactive).

In the case of `Cc1cc2c(nc1C)CCCCN2CC(C)ON=C1[C@H]2CCn3c(=O)n(-c4ccccc4)c(=O)n3[C@H]2[C@H](O)[C@@H]2O[C@H]12` (some centres not stated), the z-score is 0.777 (inactive).

For `COc1ccc(O[C@H]2C=C[C@@H](c3ccccc3)O[C@@H]2COC(=O)CCC(C)=NO[C@@H]2O[C@H](COC(C)=O)[C@@H](OC(C)=O)[C@H](OC(C)=O)[C@H]2OC(C)=O)cc1`, the z-score is 0.271 (inactive).

For the molecule `Cc1cc2c(c(=O)o1)[C@@H](O)[C@H]1O[C@H]1C2=O`, the z-score is -1 (inactive).

As for `CCOC(=O)CCN1C(=O)[C@H]2[C@H]3[C@H](O)[C@H](O)CC(=NNC(=O)OCc4ccccc4)[C@@H]3CC[C@H]2C1=O`, the z-score is 0.826 (inactive).

For `O=C1[C@H]2[C@H]3[C@H](O)[C@H](O)CC(=NOC[C@@H](O)COCc4ccco4)[C@@H]3CC[C@H]2C(=O)N1C[C@@H]1CCCO1`, the z-score is 1.05 (inactive).

Take `CC(C)CON=C1C[C@@H](O)[C@@H](O)[C@@H]2[C@@H]3C(=O)N(C[C@@H]4CCCO4)C(=O)[C@@H]3CC[C@@H]12`: the z-score was 1.27 (inactive).

With `CON=Cc1ccc(C(=O)N2[C@H](c3ccc(C)cc3)[C@@H](C)CC[C@H]2C(=O)OC)cc1`, the z-score is 0.823 (inactive).

As for `C[C@@H](c1ccccc1)N1C(=O)[C@H]2[C@H]3[C@H](O)[C@H](O)CC(=O)[C@H]3CC[C@H]2C1=O`, the z-score was 0.541 (inactive).

For the molecule `CC(C)CON=C1C[C@@H](O)[C@@H](O)[C@@H]2[C@@H]3C(=O)N(Cc4ccc5c(c4)OCO5)C(=O)[C@@H]3CC[C@H]12`, the z-score was 0.396 (inactive).

For the molecule `CCN1C(=O)[C@H]2[C@H]3[C@H](O)[C@H](O)CC(=NOCC(C)C)[C@@H]3CC[C@H]2C1=O`, the z-score was -0.637 (inactive).

In the case of `CC(C)=NO[C@H](C)c1cn([C@H](CO)Cc2ccccc2)nn1`, the z-score was 0.208 (inactive).

Regarding `CCCNC(=O)OC[C@H]1O[C@H](c2ccccc2)C=C[C@@H]1Oc1ccc(OC)cc1`, the z-score was 0.806 (inactive).

In the case of `C[C@@H]1CC[C@H]2C(=O)O[C@@H](Cc3ccccc3)CN2[C@H]1c1ccc(Br)cc1`, the z-score was -0.529 (inactive).

Turning to `COc1ccc(O[C@H]2C=C[C@@H](c3ccccc3)O[C@@H]2CON=C(C)CCC(=O)OC[C@H]2O[C@H](c3ccccc3)C=C[C@@H]2Oc2ccc(OC)cc2)cc1`, the z-score was -0.0503 (inactive).

For `O=C1[C@H]2[C@H]3[C@H](O)[C@H](O)CC(=NOCc4ccccc4)[C@@H]3CC[C@H]2C(=O)N1Cc1ccc2c(c1)OCO2`, the z-score is 1.1 (inactive).

On to `COC(=O)CC=C[C@@H](C)[C@@H](C=NO[C@@H]1O[C@H](COC(C)=O)[C@@H](OC(C)=O)[C@H](OC(C)=O)[C@H]1OC(C)=O)OC`, for which the z-score was -0.742 (inactive).

Regarding `COc1cccc([C@H]2Oc3ccc(OC)cc3C(=NOC[C@@H](O)[C@H]3O[C@@H]4OC(C)(C)O[C@@H]4[C@H]3O)[C@@H]2O)c1`, the z-score was 0.932 (inactive).

Turning to `O=C1C[C@@H](O)[C@@H](O)[C@@H]2[C@@H]3C(=O)N(Cc4ccccc4)C(=O)[C@@H]3CC[C@@H]12`, the z-score is -0.174 (inactive).

As for `CO[C@H]1COC(=O)CC=C[C@@H](C)[C@H](OC)COC(=O)CCC[C@@H]1C`, the z-score is -0.351 (inactive).

`CCN1C(=O)[C@H]2[C@H]3[C@H](O)[C@H](O)CC(=NNC(=O)OCc4ccc(OC)cc4)[C@@H]3CC[C@H]2C1=O`: the z-score is 0.214 (inactive).
